# High-throughput results from PubChem BioAssay.
# TDP1 cell noCPT = qHTS for Inhibitors of human tyrosyl-DNA phosphodiesterase 1 (TDP1): qHTS in cells in absence of CPT. DT40 Tdp1-/- hTDP1 cells, no CPT, ATP luminescence, 48 h. Potency, µM (doses to about 46.2 µM), inactives show top-dose activity change, negative = growth inhibition, most hits filed as inhibitors. hit rate 15% among 420,000; further: potency means the concentration at half of the fitted maximal effect; nearly all actives have a fitted effect of over 55% in size
#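 Chicken DT40 Tdp1-/- cells stably complemented with human TDP1 were seeded at 400 cells/well with DMSO in place of 20 nM camptothecin. After compound pinning, cells grew at least 48 hr at 37 °C; viability read by CellTiter-Glo luminescence.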
# HT1080NT lethal = kills 2HG-producing HT-1080-NT fibrosarcoma cells; HT-1080-NT fibrosarcoma viability, CellTiter-Glo ATP luminescence, 48 h; Potency, µM (top dose mostly 46.1 µM), without a hit: at the top dose activity, negative = less viability, most hits filed as cytotoxic; hit rate 1.6% among 360,000;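 further: NT is the 2HG producing partner of a matched IDH1 knockdown line; potency means the concentration at half of the fitted maximal effect; 0% = DMSO-treated cells and -100% = media-only wells without cells; nearly all actives have a fitted effect of over 55% in size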
#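 A 48-hour cytotoxicity screen used HT-1080-NT cells plated 2 hours before compound delivery. ATP-based CellTiter-Glo luminescence measured viability, normalized to DMSO and no-cell controls.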
# IL-1B inflam inh = blocks inflammasome-driven IL-1 beta release; THP-1 LPS/ATP IL-1B secretion, AlphaLISA, 16 h; hits give low values; hit rate 4.7% among 360,000; activity change, % at 57.5 µM; in the data active means activity change below about -50%; inconclusive means mostly about -30% to -49%
#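 Secreted IL-1B measured by AlphaLISA bead assay after 16 h compound exposure of THP-1 cells; compounds (final up to 57.5 uM) added 1 h before LPS (250 ng/mL) and ATP (1.25 mM) stimulation; lower signal means less secretion.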
# TDP1 cell CPT = DT40-hTDP1 cell growth loss with CPT | chicken DT40 Tdp1-/-;hTDP1 cells + 20 nM CPT, ATP luminescence, 48 h | Potency, µM (doses to about 46.2 µM), for the others: top-dose activity change, negative = growth inhibition, hits mostly inhibitors | hit rate 12% among 420,000 | AID 686979; further: potency means the concentration at half of the fitted maximal effect; nearly all actives have a fitted effect of over 55% in size
#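 Cell growth measured by CellTiter-Glo luminescence after a minimum 48 h, 37 C compound exposure with 20 nM CPT in Tdp1-knockout DT40 cells stably expressing hTDP1, seeded 400/well; qHTS titration format.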
# HT1080 IDH1KD tx = HT-1080 IDH1 knockdown cell toxicity (counter line) | hit rate 2% among 360,000 | HT-1080 IDH1 knockdown viability, ATP luminescence, 48 h | Potency, µM (titrated, usually from 46.1 µM), for inactives: at the top dose activity, negative = toxicity, usual class: cytotoxic | AID 686971;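 further: potency means the concentration at half of the fitted maximal effect; 0% = DMSO wells and -100% = cell-free medium wells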
#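 Cytotoxicity counter-line: IDH1KD HT-1080, 48 h, CellTiter-Glo. Curves classed by r2, magnitude and activity.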
# An asterisk follows results filed as active; ? = inconclusive; nt = no result given; [ ] = remark or other dose. Sampled rows, rich in hits. Any-hit rate of the full collection: about 19%. Unless noted, the call rests on the fitted dose curve; in most records, active means well fitted curve in the direction sought with a large enough effect; inconclusive means small, poorly fitted or top-dose-only effect, or another doubt; inactive means no such curve, though single readings can be large; an effect the other way counts as inactive or inconclusive. Unless noted, on the % scale 0 is the no-effect control and ±100 the full control effect.
SMILES,TDP1 cell noCPT,HT1080NT lethal,IL-1B inflam inh,TDP1 cell CPT,HT1080 IDH1KD tx
Cc1ccccc1NS(=O)(=O)c1ccc2[nH]cc(C(=O)N3CCCC3)c(=O)c2c1,9%,nt,nt,-3%,nt
COc1ccc(OC)c(C(C[N+](=O)[O-])c2c(C)cc3ccccn23)c1 (stereo not drawn),2.9µM*,23µM*,0,2.1µM*,18µM*
Cc1cccc(OC(=O)Cn2c(C(F)(F)F)nc3ccccc32)c1,?,16%,47,?,17%
CCOC(=O)C1=C(COC(=O)/C=C/c2ccc(OC)c(OC)c2)NC(=O)NC1C (stereo not drawn),?,-2%,-3,-27%,9%
CCOc1cc(/C=N\NC(=O)Cc2ccccc2)ccc1OCC(=O)Nc1ccc(C)c(C)c1,21µM*,4%,18,13µM*,10%
CCN1C(=O)c2ccccc2Sc2ccc(NC(C)=O)cc21,-2%,nt,nt,1%,nt
COc1ccccc1CNC(=O)Cn1c(=O)ccc2cc(S(=O)(=O)N3CCCC3)ccc21,-29%,nt,nt,-27%,nt
COc1ccc2nc(C)cc(SCC(=O)N/N=C/c3ccc(O)c(O)c3)c2c1,29µM*,-7%,?,?,-16%
COc1ccc(-c2nnc(-c3cccnc3)o2)cc1OC,?,3%,-24,12µM*,-3%
COc1ccc(C2=NN(CN3C(=O)C(=O)c4ccccc43)C(c3ccc(C)cc3)C2)cc1 (stereo not drawn),?,5%,-17,18µM*,2%
COC(=O)N1CCC2(CCCN(c3ncccn3)C2)CC1,-13%,nt,nt,6%,nt
O=C(NCCN1CCCC1=O)C1CCC(=O)N(CCc2cccc(F)c2)C1 (stereo not drawn),11%,8%,10,5%,2%
Cc1ccc(S(=O)(=O)N2CCCc3ccccc32)cc1C,9.2µM*,21%,0,12µM*,3%
COc1cccc(CC(=O)Nc2sc3c(c2C(N)=O)CCCC3)c1,?,-26%,31,-25%,-19%
COc1ccc(C2OC(=O)CC2C(=O)NCc2ccc(Cl)cc2)cc1OC (stereo not drawn),-21%,-3%,57,14%,-1%
Cc1cc(C(=O)N/N=C/c2ccc(O)c(O)c2O)c(C)n1-c1ccccc1,3.3µM*,?,99,4.6µM*,?
CCCc1cc(=O)[nH]c(SCC(=O)NC2(C#N)CCCCC2)n1,18%,9%,9,-3%,5%
COc1cc(C(=O)NCCCNc2ccc([N+](=O)[O-])cc2)cc(OC)c1OC,?,9%,-8,?,11%
COc1ccc(CN2C(=O)C(CC(=O)NC3CCCCC3)CC(C(=O)N(C(C)C)C(C)C)=C2C)cc1 (stereo not drawn),15µM*,-7%,-19,?,-2%
COc1cccc(/C=N/NC(=O)c2ccoc2C)c1O,0.73µM*,?,263,3.3µM*,9.2µM*
COc1ccccc1NC(=O)Cn1cc(C(=O)c2ccco2)c2ccccc21,-10%,2%,-50*,-5%,-2%
O=C(CN(Cc1ccco1)C(=O)c1ccc([N+](=O)[O-])cc1)Nc1ccccc1C(F)(F)F,-25%,0%,-18,-17%,-13%
O=C(COC(=O)/C=C/c1ccc([N+](=O)[O-])cc1)Nc1ccc2[nH]c(=O)[nH]c2c1,19%,0%,4,-15%,6%
O=C(C1=C[C@H](c2coc3ccccc3c2=O)C[C@H](OCc2ccc(CO)cc2)O1)N1CCN(Cc2ccc3c(c2)OCO3)CC1,7.3µM*,-5%,nt,7.3µM*,-4%
Cc1sc2ncnc(N(C)Cc3cccs3)c2c1C,?,-9%,-11,?,-14%
SMILES,TDP1 cell noCPT,HT1080NT lethal,IL-1B inflam inh,TDP1 cell CPT,HT1080 IDH1KD tx
Fc1cccc(Cc2noc(CN3CCC(c4ccncc4)CC3)n2)c1,13µM*,-11%,23,18µM*,-24%
COc1ccc(S(=O)(=O)N2CCOC2CNC(=O)C(=O)NCCc2c[nH]c3ccccc23)cc1C (stereo not drawn),23µM*,-10%,0,23µM*,-12%
COc1ccc(C(=O)Nc2ccc(Cl)cc2C(=O)N2CCCC(C)C2)cc1OC (stereo not drawn),?,-2%,-7,-9%,3%
O=C(c1ccc2c(=O)n3c(nc2c1)CCC3)N1CCN(S(=O)(=O)c2ccccc2Br)CC1,-6%,1%,-15,0%,1%
OCC1OC(Nc2ccccc2C=NO)C(O)C1O (stereo not drawn),-7%,-4%,55,4%,-6%
CC(C(=O)N1CCCC1)N(C)CC(=O)Nc1cccc(F)c1 (stereo not drawn),-5%,11%,-3,-1%,-5%
Cc1ccc2[nH]c3c(N4CCN(Cc5ccccc5)CC4)ncnc3c2c1,9.2µM*,?,?,13µM*,21µM*
Cc1ccc2sc(N(CCCN(C)C)C(=O)CCS(=O)(=O)c3ccccc3)nc2c1C,2.6µM*,?,-93*,2.3µM*,?
OCCCNc1ncnc2scc(-c3ccc(Cl)cc3)c12,21µM*,-34%,-20,?,?
CCOCCCNC(=S)NCCCNc1nc2c(C)cc(C)cc2cc1C#N,18µM*,-2%,-28,8.2µM*,-5%
CC1(C)CC(=O)C=C(c2ccc(-c3ccc(OC(F)(F)F)cc3)cc2)C1=O,10µM*,?,?,16µM*,21µM*
O=C(C[C@H]1C[C@@H]2c3cc(NC(=O)c4cccnc4)ccc3O[C@@H]2[C@H](CO)O1)NCc1ccncc1,-16%,10%,7,2%,6%
COc1cccc(-c2cn3ncsc3n2)c1,-11%,nt,nt,-13%,nt
C[C@H]1CN([C@@H](C)CO)C(=O)c2cc(Br)cnc2O[C@H]1CN(C)C(=O)C1CCC1,?,-3%,-29,-16%,-7%
COc1ccccc1NNC(=O)C(O)(c1ccccc1OC)c1ccccc1OC,23µM*,15%,9,18µM*,25%
O=C(Nc1ccccc1)C1=C[C@H](c2ccc(Br)cc2)C[C@H](OCc2ccc(CO)cc2)O1,?,-18%,-53*,29µM*,-3%
CSc1ccc(S(=O)(=O)N2CCC(C(=O)NCC3CCCO3)CC2)cc1 (stereo not drawn),-7%,23%,-18,-5%,17%
